Experimental data published in publication PMC4081100, “A DNA-binding-site landscape and regulatory network analysis for NAC transcription factors in Arabidopsis thaliana”.

How the values were obtained:
Experiment in all cases: universal protein binding microarray (PBM); transcription factors of Arabidopsis thaliana; high values mean tight binding
Conditions in all cases: protein: recombinant; tags: GST; chain copies: 2; dsDNA, one strand shown
GST-ANAC092(1-176) = molecular target: T1, GST-ANAC092(1-176) (Arabidopsis thaliana, UniProt Q9FKA0 1-176)
T1 sequence: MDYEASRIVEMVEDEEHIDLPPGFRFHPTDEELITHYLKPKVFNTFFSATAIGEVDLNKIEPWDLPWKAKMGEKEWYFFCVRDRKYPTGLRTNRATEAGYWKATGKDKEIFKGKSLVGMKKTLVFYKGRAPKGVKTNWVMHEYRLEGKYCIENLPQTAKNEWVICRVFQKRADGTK
Summary of the method: (§1)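 Each value is a normalised enrichment score (E-score) describing binding. The GST-tagged proteins, NAC-domain, full-length or DNA-binding-domain, were induced in cells (zinc-finger proteins with zinc acetate added) and purified on glutathione–Sepharose 4B. They were applied at 200 to 500 nM final, in duplicate, to double-stranded custom all-10-mer Agilent 4 × 180K arrays, and gapped and ungapped 8-mers were scored.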

GST-NTL6(1-168) = GST-NTL6(1-168) (Arabidopsis thaliana, UniProt Q9SCK6 1-168)
Summary of the method: as §1

GST-ANAC019 NAC domain = molecular target: T2, GST-ANAC019 NAC domain (Arabidopsis thaliana, UniProt Q9C932 14-162)
T2 sequence: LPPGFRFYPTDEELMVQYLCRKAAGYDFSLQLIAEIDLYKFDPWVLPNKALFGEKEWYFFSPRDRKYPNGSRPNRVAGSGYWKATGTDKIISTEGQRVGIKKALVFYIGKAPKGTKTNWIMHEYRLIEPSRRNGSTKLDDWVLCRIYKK
Summary of the method: as §1

GST-ANAC055(1-171) = molecular target: T3, GST-ANAC055(1-171) (Arabidopsis thaliana, UniProt Q9LDY8 1-171)
T3 sequence: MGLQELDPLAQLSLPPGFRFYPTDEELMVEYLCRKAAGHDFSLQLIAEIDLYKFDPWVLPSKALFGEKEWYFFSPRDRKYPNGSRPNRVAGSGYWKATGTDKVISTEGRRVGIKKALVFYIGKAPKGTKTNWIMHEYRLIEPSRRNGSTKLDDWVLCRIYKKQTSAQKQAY
Summary of the method: as §1

GST-ATAF1 NAC domain = molecular target: T4, GST-ATAF1 NAC domain (Arabidopsis thaliana, UniProt Q39013 7-158)
T4 sequence: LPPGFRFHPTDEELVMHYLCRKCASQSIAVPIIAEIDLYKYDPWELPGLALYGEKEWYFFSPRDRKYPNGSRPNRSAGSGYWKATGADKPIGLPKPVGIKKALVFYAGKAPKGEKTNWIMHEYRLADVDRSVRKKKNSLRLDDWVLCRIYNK
Summary of the method: as §1

[1] = molecular target: T5, GST-ANAC092(1-285) full length (Arabidopsis thaliana, UniProt Q9FKA0 1-285)
T5 sequence: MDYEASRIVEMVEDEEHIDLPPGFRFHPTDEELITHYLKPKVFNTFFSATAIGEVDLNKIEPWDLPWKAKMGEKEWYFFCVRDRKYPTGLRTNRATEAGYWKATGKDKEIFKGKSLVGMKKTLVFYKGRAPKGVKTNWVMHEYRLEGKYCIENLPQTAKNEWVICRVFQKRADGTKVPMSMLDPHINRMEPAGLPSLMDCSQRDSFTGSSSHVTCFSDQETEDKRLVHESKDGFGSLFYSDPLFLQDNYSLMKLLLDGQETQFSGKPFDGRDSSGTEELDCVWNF
Summary of the method: as §1

GST-NAP(1-166) = molecular target: T6, GST-NAP(1-166) (Arabidopsis thaliana, UniProt O49255 1-166)
T6 sequence: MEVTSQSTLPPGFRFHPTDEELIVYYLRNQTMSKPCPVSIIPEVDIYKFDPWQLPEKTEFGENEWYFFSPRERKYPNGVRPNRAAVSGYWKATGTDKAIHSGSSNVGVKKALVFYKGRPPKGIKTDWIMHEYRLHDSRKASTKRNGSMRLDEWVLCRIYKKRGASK
Summary of the method: as §1

GST-NST2(1-184) = molecular target: T7, GST-NST2(1-184) (Arabidopsis thaliana, UniProt Q9M274 1-184)
T7 sequence: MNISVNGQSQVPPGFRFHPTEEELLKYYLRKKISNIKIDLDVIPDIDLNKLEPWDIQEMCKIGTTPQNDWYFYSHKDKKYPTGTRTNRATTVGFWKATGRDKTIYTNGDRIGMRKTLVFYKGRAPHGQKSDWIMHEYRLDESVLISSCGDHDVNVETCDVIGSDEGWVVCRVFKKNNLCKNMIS
Summary of the method: as §1

GST-NTL8 NAC domain = molecular target: T8, GST-NTL8 NAC domain (Arabidopsis thaliana, UniProt Q9XIN7 14-156)
T8 sequence: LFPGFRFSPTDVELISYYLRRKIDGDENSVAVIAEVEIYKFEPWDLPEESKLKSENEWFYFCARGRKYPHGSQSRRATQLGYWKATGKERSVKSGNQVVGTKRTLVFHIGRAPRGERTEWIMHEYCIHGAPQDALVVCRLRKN
Summary of the method: as §1

GST-SND1(1-203) = molecular target: T9, GST-SND1(1-203) (Arabidopsis thaliana, UniProt Q9LPI7 1-203)
T9 sequence: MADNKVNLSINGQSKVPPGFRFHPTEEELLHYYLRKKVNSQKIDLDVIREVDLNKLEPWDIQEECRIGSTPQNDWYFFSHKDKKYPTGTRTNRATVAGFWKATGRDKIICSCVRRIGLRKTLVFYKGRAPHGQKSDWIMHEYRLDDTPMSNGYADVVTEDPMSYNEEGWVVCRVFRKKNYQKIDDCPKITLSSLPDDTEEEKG
Summary of the method: as §1

GST-VND3 NAC domain = molecular target: T10, GST-VND3 NAC domain (Arabidopsis thaliana, UniProt Q9FH59 12-162)
T10 sequence: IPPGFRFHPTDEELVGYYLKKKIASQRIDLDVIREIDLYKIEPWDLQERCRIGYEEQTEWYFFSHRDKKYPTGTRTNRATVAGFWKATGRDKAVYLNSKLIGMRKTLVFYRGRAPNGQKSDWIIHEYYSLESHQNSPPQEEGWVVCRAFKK
Summary of the method: as §1

GST-VND7 NAC domain = molecular target: T11, GST-VND7 NAC domain (Arabidopsis thaliana, UniProt Q9C8W9 9-158)
T11 sequence: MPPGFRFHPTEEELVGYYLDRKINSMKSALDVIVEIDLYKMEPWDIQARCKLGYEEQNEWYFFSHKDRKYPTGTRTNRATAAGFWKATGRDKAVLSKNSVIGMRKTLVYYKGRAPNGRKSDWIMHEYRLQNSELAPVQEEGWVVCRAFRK
Summary of the method: as §1

Sequence of GST-NTL6(1-168) (Q9SCK6 1-168): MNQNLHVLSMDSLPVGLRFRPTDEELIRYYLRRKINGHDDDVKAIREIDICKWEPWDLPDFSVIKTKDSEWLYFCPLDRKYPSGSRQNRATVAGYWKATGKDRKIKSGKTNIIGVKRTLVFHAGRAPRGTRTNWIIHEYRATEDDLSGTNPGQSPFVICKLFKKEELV

Sequence	binding signal (GST-ANAC092(1-176))	binding signal (GST-NTL6(1-168))	binding signal (GST-ANAC019 NAC domain)	binding signal (GST-ANAC055(1-171))	binding signal (GST-ATAF1 NAC domain)	binding signal [1]	binding signal (GST-NAP(1-166))	binding signal (GST-NST2(1-184))	binding signal (GST-NTL8 NAC domain)	binding signal (GST-SND1(1-203))	binding signal (GST-VND3 NAC domain)	binding signal (GST-VND7 NAC domain)
AAGCAAAG	0.302 E-score	0.342 E-score	0.176 E-score	0.125 E-score	0.0761 E-score	0.369 E-score	0.11 E-score	0.278 E-score	0.222 E-score	0.403 E-score	0.198 E-score	0.25 E-score
AGGGAAAA	0.22 E-score	0.201 E-score	0.131 E-score	0.111 E-score	0.187 E-score	0.0865 E-score	0.117 E-score		0.416 E-score	0.115 E-score	0.0874 E-score	0.192 E-score
ACGCTACA	0.27 E-score	0.051 E-score		0.0711 E-score	0.0647 E-score	0.404 E-score	0.0555 E-score	0.249 E-score		0.402 E-score	0.101 E-score	0.0811 E-score
TGGAGTAA	0.319 E-score	0.105 E-score		0.128 E-score	0.11 E-score	0.342 E-score		0.317 E-score		0.454 E-score	0.0609 E-score	0.131 E-score
ATACTTAA	0.0831 E-score	0.445 E-score		0.14 E-score	0.245 E-score	0.164 E-score	0.0565 E-score	0.224 E-score	0.154 E-score	0.246 E-score	0.187 E-score	0.106 E-score
